Data from PubChem BioAssay (NCATS).
Inconclusive results are not listed. Calls of active or inactive are those of the source. Unless noted, calls come from the whole dose curve; as a rule, active = well fitted curve in the direction sought with a large enough effect; inconclusive = small, poorly fitted or top-dose-only effect, or another doubt; inactive = no such curve, though single readings can be large; an effect the other way counts as inactive or inconclusive.

Assays:
[1] = target: Lysosomal acid glucosylceramidase (Homo sapiens) (UniProt P04062); test: Glucocerebrosidase-p2 (AID 348; in the data active = potency below about 10 µM; note: potency is the fitted concentration of half-maximal effect); details: purified GBA, blue fluorogenic substrate, 40 min
Chain of Lysosomal acid glucosylceramidase (Homo sapiens) (P04062 whole entry, looked up): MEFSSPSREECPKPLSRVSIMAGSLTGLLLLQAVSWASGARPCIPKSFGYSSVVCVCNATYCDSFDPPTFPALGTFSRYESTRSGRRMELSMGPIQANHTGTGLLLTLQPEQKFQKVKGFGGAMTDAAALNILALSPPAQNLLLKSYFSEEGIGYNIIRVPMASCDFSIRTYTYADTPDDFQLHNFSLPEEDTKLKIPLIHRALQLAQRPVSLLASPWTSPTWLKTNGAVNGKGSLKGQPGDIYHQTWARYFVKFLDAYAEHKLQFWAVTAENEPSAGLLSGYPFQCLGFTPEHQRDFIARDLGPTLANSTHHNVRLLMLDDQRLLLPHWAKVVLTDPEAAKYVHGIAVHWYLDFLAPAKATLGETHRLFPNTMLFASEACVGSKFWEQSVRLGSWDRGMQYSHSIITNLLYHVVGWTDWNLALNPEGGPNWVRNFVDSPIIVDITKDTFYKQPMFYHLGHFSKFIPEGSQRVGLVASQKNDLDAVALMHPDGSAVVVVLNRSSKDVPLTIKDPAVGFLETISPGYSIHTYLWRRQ
Procedure, shortened: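 Compounds titrated from 0.6 nM upwards against 0.2 nM enzyme in pH 5.9 citric acid/KH2PO4, taurocholate, tween-20; blue fluorogenic substrate 80 uM, 40 min room temperature, stopped and read Ex 365/Em 440 for AC50.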

[2] = AP1 Signaling Pathway (AID 357; active = well fitted curve in either direction with a large enough effect, not every such curve was filed as active; note: % is set by controls: 0 for no effect and ±100 for the full control effect); details: ME-180 AP-1-bla reporter, EGF-induced, beta-lactamase ratio, 5 h; at 7.69 µM (top of the series) unless noted
Procedure, shortened: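 ME-180 cells with beta-lactamase reporter under AP-1 response element, stimulated with EC50 EGF; compounds tested in titration series, 5 h at 37 °C. CCF4 substrate added 2.5 h at room temperature; 460/530 nm emission ratio gave %activity and AC50.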

[3] = target: Cytochrome P450 1A2 (Homo sapiens) (UniProt P05177); test: p450-cyp1a2 (AID 410; calls by dose curve; note: potency is the fitted concentration of half-maximal effect); details: recombinant CYP1A2, luciferin-ME demethylation, luminescence; series mostly up to 57 µM
Chain of Cytochrome P450 1A2 (Homo sapiens) (P05177 whole entry, looked up): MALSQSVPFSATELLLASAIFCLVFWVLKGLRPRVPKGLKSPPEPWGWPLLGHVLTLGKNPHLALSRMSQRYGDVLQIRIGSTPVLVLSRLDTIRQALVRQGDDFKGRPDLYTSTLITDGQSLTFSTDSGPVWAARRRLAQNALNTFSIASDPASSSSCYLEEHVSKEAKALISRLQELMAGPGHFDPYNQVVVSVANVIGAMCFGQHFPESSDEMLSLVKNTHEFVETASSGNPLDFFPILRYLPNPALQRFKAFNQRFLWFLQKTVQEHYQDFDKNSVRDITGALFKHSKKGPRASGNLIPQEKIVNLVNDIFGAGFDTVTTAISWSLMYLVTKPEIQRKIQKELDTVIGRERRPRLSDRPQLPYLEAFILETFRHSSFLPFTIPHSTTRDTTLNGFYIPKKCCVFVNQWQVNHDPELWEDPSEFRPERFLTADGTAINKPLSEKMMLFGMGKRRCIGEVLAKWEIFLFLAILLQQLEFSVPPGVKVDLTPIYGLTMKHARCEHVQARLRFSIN
Procedure, shortened: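 20nM CYP1A2 with 100uM Luciferin-ME (at Km) in 100mM KPO4; compound preincubated 10 min, NADPH regeneration added, 60 min at room temperature. Luciferin quantified by luminescence after detection reagent; normalized to 57 uM furafylline.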

[4] = NFAT Signaling Pathway (AID 444; active = well fitted curve in either direction with a large enough effect, not every such curve was filed as active;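 note: carbachol stimulus at about its EC50 of 1 µM final; % is set by controls: 0 for no effect and ±100 for the full control effect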); details: Jurkat NFAT-bla M1, carbachol, beta-lactamase ratio, 5 h; at 7.69 µM (top of the series) unless noted
Procedure, shortened: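 Jurkat cells carrying an NFAT-driven β-lactamase reporter and co-transfected muscarinic M1 receptor were treated with compound plus carbachol (1 uM final, an EC50 level) for 5 h at 37 °C. CCF4 loading followed for 1 h at RT; 460/530 nm ratio gave %activity.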

[5] = Stat Signaling Pathway (AID 446; active = well fitted curve in either direction with a large enough effect, not every such curve was filed as active;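 note: ME-180 cervical cancer cells given 40 pM IL-6 alongside compound; SIE-controlled beta-lactamase reporter measured as 460/530 nm FRET emission ratio; % is set by controls: 0 for no effect and ±100 for the full control effect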); details: ME-180 SIE beta-lactamase reporter, IL-6 stimulated, 5 h; at 7.69 µM (top of the series) unless noted
Procedure, shortened: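 ME-180 SIE-bla cells; overnight plating; cpd + IL-6 40 pM, 5 h, 37 C; LiveBLAzer 2.5 h RT; 460/530 nm emission ratio. Normalized to 300 pM IL-6 and 125 nM JAK inhibitor controls.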

[6] = target: Glucocorticoid receptor (Homo sapiens) (UniProt P04150); test: GR-GFP Redistribution (AID 450;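 active = compounds whose dose series gives a full or clear partial fitted curve of increased nuclear translocation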; note: potency is the fitted concentration of half-maximal effect); details: U2OS GR-GFP nuclear translocation, laser cytometry, 2 h
Chain of Glucocorticoid receptor (Homo sapiens) (P04150 whole entry, looked up, the tested form may be a part): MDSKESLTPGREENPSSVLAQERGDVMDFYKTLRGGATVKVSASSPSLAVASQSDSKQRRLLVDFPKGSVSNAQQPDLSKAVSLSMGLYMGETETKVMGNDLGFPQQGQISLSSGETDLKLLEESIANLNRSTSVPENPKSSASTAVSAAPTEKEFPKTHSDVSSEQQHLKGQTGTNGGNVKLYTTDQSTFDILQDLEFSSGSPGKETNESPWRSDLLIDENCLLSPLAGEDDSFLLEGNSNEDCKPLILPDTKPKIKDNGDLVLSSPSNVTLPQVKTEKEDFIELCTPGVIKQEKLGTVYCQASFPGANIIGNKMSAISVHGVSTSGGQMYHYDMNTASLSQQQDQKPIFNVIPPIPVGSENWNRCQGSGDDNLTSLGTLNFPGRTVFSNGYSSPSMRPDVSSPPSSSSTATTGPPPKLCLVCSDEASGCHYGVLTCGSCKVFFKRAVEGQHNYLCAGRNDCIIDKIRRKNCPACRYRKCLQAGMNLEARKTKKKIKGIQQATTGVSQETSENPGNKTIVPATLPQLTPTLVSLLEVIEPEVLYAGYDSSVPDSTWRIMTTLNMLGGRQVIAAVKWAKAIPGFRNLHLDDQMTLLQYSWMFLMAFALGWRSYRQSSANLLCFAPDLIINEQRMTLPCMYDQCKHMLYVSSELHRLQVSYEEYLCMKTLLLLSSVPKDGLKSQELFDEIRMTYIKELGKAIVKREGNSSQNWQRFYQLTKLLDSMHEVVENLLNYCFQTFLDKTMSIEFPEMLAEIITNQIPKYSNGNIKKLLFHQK

[7] = target: Glucocorticoid receptor (Homo sapiens) (UniProt P04150); test: GR-EFC Redistribution (AID 451; calls by dose curve; note: potency is the fitted concentration of half-maximal effect); details: CHO-K1 GR-EFC translocation, beta-gal luminescence, 2 h
Procedure, shortened: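 CHO-K1 cells stably expressing nuclear-localized β-gal enzyme acceptor and GR fused C-terminally to the enzyme donor fragment; ligand-driven nuclear translocation restores β-gal by complementation. Compounds titrated up to 46 uM final, 2 h at 37 °C; luminescence read.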

[8] = target: Mitogen-activated protein kinase 10 (Mus musculus) (UniProt Q61831); test: JNK3 AlphaScreen Assay (AID 530; active = well fitted curve in either direction with a large enough effect, not every such curve was filed as active;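 note: kinase came from lysate of stimulated human HepG2 cells; signal reports phosphorylation of biotinylated GST-cJun 1-79 at Ser73 with 10 µM ATP; % is set by controls: 0 for no effect and ±100 for the full control effect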); details: JNK3 lysate, c-Jun phosphorylation; series mostly up to 57.1 µM
Procedure, shortened: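 Inhibitors reduce antibody binding to phosphorylated biotin-cJun, lowering AlphaScreen luminescence. Lysates from HepG2 cells pre-activated by IL-1beta plus TNF-alpha supplied JNK3; compounds were titrated.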

[9] = target: Cytochrome P450 3A4 (Homo sapiens) (UniProt P08684); test: qHTS Assay for Inhibitors and Substrates of Cytochrome P450 3A4 (AID 884); details: recombinant CYP3A4, Luciferin-PPXE luminescence; series mostly up to 57.1 µM; note: nearly all actives have a fitted effect of over 50% in size; note: potency is the fitted concentration of half-maximal effect
Chain of Cytochrome P450 3A4 (Homo sapiens) (P08684 whole entry, looked up): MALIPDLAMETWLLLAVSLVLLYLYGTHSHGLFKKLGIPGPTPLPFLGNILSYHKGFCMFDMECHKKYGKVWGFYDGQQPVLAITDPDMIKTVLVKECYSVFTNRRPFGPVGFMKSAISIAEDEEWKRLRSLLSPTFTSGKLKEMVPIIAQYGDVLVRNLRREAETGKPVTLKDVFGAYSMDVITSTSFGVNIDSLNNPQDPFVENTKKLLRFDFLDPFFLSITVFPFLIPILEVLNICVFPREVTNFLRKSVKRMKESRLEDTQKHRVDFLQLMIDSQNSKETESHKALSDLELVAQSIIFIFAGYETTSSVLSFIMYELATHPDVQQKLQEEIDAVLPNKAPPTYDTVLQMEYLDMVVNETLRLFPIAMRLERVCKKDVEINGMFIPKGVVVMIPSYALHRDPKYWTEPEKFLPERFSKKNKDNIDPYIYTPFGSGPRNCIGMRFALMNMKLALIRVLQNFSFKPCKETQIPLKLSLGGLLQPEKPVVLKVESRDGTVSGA
Procedure, shortened: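 20 nM human CYP3A4 with 25 uM Luciferin-PPXE (at KM) in 200 mM KPO4, preincubated 10 min with compound; NADPH regeneration started a 60 min RT reaction. Luciferin detected by luminescence, normalized to 57 uM ketoconazole as full inhibition.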

[10] = target: Cytochrome P450 3A4 (Homo sapiens) (UniProt P08684); test: qHTS Assay for Activators of Cytochrome P450 3A4 (AID 885); details: recombinant CYP3A4, Luciferin-PPXE luminescence, 60 min; series mostly up to 57.1 µM; note: nearly all actives have a fitted effect of over 65% in size
Procedure, shortened: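 20nM CYP3A4 + 25uM Luciferin-PPXE (=KM), 200mM KPO4; cpd 10 min RT; NADPH regen, 60 min RT; stop w/ detection buffer, 20 min; luminescence. Normalized to 57 uM ketoconazole.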

[11] = target: Dual specificity protein kinase CLK4 (Homo sapiens) (UniProt Q9HAZ1); test: qHTS Assay for Inhibitors of CDC-like Kinase 4 (Kinase-Glo Assay) (AID 1770); details: recombinant Clk4, Kinase-Glo ATP depletion luminescence; series mostly up to 66.7 µM; note: nearly all actives have a fitted effect of over 65% in size; note: potency is the fitted concentration of half-maximal effect
Chain of Dual specificity protein kinase CLK4 (Homo sapiens) (Q9HAZ1 whole entry, looked up): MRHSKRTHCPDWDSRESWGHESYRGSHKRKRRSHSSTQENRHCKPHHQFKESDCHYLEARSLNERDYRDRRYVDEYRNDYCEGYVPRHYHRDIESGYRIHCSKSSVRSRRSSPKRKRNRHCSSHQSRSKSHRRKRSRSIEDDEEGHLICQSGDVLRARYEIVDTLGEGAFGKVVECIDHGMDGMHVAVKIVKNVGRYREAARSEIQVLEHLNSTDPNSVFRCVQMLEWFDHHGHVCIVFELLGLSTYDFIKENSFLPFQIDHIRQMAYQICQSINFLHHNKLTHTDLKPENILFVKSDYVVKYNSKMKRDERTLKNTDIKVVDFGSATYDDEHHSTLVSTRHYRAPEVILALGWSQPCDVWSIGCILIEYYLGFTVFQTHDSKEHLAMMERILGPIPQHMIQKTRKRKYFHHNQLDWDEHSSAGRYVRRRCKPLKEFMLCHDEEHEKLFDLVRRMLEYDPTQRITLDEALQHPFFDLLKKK
Procedure, shortened: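 Substrate mix (RS peptide 100 uM, ATP 1 uM) dispensed, compound pinned in, then Clk4 added to 25 nM final. Incubated 4.5 h at RT; Kinase-Glo reagent added, luminescence read after 5 min.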

[12] = target: Ubiquitin carboxyl-terminal hydrolase 1 (Homo sapiens) (UniProt O94782); test: Inhibitors of USP1/UAF1: Pilot qHTS (AID 504865); details: purified USP1/UAF1, Ub-rhodamine cleavage fluorescence; series mostly up to 54.9 µM; note: nearly all actives have a fitted effect of over 35% in size; note: potency is the fitted concentration of half-maximal effect
Chain of Ubiquitin carboxyl-terminal hydrolase 1 (Homo sapiens) (O94782 whole entry, looked up): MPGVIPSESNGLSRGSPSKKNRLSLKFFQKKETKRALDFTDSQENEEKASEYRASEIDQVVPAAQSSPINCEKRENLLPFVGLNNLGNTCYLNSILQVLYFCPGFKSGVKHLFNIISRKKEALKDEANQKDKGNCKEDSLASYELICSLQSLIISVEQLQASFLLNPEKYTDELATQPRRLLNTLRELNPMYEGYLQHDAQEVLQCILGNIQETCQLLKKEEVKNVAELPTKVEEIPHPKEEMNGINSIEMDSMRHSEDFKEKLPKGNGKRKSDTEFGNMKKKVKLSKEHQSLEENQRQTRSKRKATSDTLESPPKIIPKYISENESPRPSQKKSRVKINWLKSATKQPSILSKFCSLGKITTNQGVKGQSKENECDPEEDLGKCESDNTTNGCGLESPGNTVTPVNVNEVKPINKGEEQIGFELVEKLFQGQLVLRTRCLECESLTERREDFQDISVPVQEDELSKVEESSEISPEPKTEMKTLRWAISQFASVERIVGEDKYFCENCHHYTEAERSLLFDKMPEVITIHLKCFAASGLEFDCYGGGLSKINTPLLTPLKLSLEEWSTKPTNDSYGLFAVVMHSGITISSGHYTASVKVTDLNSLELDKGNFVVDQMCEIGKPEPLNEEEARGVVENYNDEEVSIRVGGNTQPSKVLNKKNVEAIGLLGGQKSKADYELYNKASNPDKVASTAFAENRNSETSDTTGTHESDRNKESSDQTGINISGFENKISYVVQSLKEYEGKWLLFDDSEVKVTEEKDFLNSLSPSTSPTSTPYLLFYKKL
Procedure, shortened: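 In 50mM HEPES pH 7.8 containing 0.5mM EDTA, 1mM TCEP, 0.1 mg/ml BSA and 0.01% Tween-20, 1nM USP1/UAF1 is exposed to compound for 15 min, then Ub-Rho (150nM final) is added and fluorescence is read over time.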

[13] = Primary qHTS for small molecule stabilizers of the endoplasmic reticulum resident proteome: Secreted ER Calcium Modulated Protein (SERCaMP) assay (AID 1508630); details: SH-SY5Y GLuc-SERCaMP (Gaussia luciferase released on ER calcium loss) secretion, thapsigargin, luminescence; series mostly up to 38.4 µM; note: % is set by controls: 0 for no effect and ±100 for the full control effect
Procedure, shortened: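 GLuc-SERCaMP-expressing SH-SY5Y cells, pretreated 16 h with compound, are challenged with thapsigargin to empty ER calcium stores; after 4 h, coelenterazine is added directly to the medium and luminescence is imaged.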

[14] = target: 3',5'-cyclic-AMP phosphodiesterase 4B (Homo sapiens) (UniProt Q07343); test: qHTS Assay for Inhibitors of PDE-IV (AID 607; active = well fitted activation curve with a large enough effect in the main read-out, with a control signal flat, not every such curve was filed as active; note: % of control where 0% means no effect); details: HEK293 ACTOne CNG channel cells, membrane potential fluorescence; series mostly up to 22.9 µM
Chain of 3',5'-cyclic-AMP phosphodiesterase 4B (Homo sapiens) (Q07343 whole entry, looked up): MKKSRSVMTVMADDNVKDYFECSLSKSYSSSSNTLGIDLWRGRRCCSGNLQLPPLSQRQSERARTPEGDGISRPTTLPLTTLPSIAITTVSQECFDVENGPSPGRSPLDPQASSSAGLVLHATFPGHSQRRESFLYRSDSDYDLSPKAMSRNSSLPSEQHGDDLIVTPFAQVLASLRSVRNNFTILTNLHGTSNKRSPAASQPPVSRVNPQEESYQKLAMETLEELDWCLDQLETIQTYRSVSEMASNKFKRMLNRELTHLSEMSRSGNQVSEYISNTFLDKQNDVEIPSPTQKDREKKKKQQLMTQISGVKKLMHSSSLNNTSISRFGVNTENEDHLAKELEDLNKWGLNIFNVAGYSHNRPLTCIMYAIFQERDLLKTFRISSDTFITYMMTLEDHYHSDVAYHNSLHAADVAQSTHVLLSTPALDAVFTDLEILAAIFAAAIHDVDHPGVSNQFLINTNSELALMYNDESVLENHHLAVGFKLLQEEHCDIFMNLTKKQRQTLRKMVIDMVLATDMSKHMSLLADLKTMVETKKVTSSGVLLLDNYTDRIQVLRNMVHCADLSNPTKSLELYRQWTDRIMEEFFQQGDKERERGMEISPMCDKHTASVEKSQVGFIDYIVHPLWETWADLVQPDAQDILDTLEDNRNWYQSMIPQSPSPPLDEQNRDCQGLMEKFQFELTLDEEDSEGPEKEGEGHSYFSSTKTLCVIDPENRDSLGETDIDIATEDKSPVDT
Procedure, shortened: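 ACTOne HEK293 cells carry a modified cAMP-gated CNG channel and express endogenous PDE4; plated 1000 cells/well, compounds up to 22.9 uM final. Membrane-potential dye fluorescence (ex 535/em 590) was read; parental cells received 10 uM forskolin + 100 uM RO 20-1724.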

[15] = target: Dual specificity protein kinase CLK4 (Homo sapiens) (UniProt Q9HAZ1); test: qHTS Assay for Inhibitors of CDC-like Kinase 4 (ADP-Glo Assay) (AID 1771); details: recombinant CLK4, ADP-Glo luminescence; series mostly up to 80 µM; note: nearly all actives have a fitted effect of over 70% in size; note: potency is the fitted concentration of half-maximal effect
Procedure, shortened: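 25 nM Clk4 with 100 uM RS repeat peptide and 1 uM ATP (final) in buffer with 2 mM MgCl2, 0.5 mM EGTA, 2.5 mM DTT, 0.01% Triton X-100; 1 h at room temperature; ADP-Glo luminescence for ADP formed.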

[16] = target: Dual specificity protein kinase CLK4 (Homo sapiens) (UniProt Q9HAZ1); test: qHTS Assay for Inhibitors of CDC-like Kinase 4 (ADP-FP Assay) (AID 1795); details: Transcreener ADP fluorescence polarization; series mostly up to 50 µM;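 note: recombinant human CLK4 phosphorylating RS repeat peptide at 1 µM ATP; % is set by controls: 0 for no effect and ±100 for the full control effect; nearly all actives have a fitted effect of over 60% in size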
Procedure, shortened: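 Clk4 6.25 nM; RS peptide 100 uM; ATP 1 uM; 25 mM Tris pH 7.5, 10 mM MgCl2; 1 h reaction. ADP detected via antibody/orange tracer FP displacement; TG003 positive control.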

[17] = target: Cytochrome P450 2C19 (Homo sapiens) (UniProt P33261); test: qHTS Assay for Inhibitors and Substrates of Cytochrome P450 2C19 (AID 899); details: recombinant CYP2C19, luciferin-H EGE luminescence; series mostly up to 57.1 µM; note: potency is the fitted concentration of half-maximal effect; nearly all actives have a fitted effect of over 60% in size
Chain of Cytochrome P450 2C19 (Homo sapiens) (P33261 whole entry, looked up): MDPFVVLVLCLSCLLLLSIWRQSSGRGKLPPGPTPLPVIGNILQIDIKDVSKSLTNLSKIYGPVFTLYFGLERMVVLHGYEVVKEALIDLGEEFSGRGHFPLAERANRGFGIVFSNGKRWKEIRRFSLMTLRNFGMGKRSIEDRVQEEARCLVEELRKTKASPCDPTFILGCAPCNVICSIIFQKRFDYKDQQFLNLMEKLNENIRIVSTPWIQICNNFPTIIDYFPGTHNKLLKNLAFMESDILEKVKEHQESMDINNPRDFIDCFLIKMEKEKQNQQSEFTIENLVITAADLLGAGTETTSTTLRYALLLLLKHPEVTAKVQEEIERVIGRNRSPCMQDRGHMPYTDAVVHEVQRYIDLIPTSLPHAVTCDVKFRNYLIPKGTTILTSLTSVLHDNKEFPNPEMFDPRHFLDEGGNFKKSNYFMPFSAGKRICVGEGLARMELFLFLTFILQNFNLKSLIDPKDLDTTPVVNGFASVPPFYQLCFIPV
Procedure, shortened: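 NADPH-dependent conversion of Luciferin-H EGE (10uM, at KM) by 5nM enzyme in 50mM KPO4, 60 min at 37C following 10 min compound preincubation. Stopped with luciferin detection buffer; luminescence read after 20 min.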

N#Cc1cccc(-c2nc(NCc3cccnc3)c3ccccc3n2)c1
active: Potency [3] 0.251 µM | Potency [9] 5.01 µM
inactive: Potency [1] > 11.4 µM | activity change, negative = inhibition [2] -20.1% | activity change, negative = inhibition [4] 28.2% | activity, negative = inhibition [5] -21.4% | Potency [6] > 46 µM | Potency [7] > 46 µM | Potency [8] | Potency [10] | Potency [11] | Potency [12] | outcome [13]

COCCn1c(=O)c(-c2ccc(Cl)cc2)nc2cnc(N3CCOCC3)nc21
active: Potency [3] 1 µM
inactive: Potency [1] > 11.4 µM | activity change, negative = inhibition [2] 9.82% | activity change, negative = inhibition [4] 7.69% | activity, negative = inhibition [5] 9.52% | Potency [6] > 9.22 µM | Potency [7] > 46 µM | Potency [8] | Potency [14] | Potency [15] | Potency [16] | Potency [12] | outcome [13]

Cc1cnc(CNc2ncncc2-c2ccc(N(C)C)cc2)cn1
inactive: Potency [1] > 11.4 µM | activity change, negative = inhibition [2] 3.22% | activity change, negative = inhibition [4] -0.821% | activity, negative = inhibition [5] 13.6% | Potency [6] > 46 µM | Potency [7] > 46 µM | Potency [8] | Potency [14] | Potency [10] | Potency [16] | Potency [12] | outcome [13]
active: Potency [3] 3.16 µM | Potency [9] 2 µM | Potency [15] 15.8 µM

Clc1ccccc1-c1cc(NCc2ccccc2)ncn1
inactive: Potency [1] > 11.4 µM | activity change, negative = inhibition [2] 0.871% | activity change, negative = inhibition [4] 1.92% | activity, negative = inhibition [5] 4.36% | Potency [6] > 46 µM | Potency [7] > 46 µM | Potency [8] | Potency [9] | outcome [13]
active: Potency [3] 3.98 µM | Potency [17] 7.94 µM | Potency [11] 25.1 µM

COc1cccc(-c2nccc(NCc3cnc(C)cn3)n2)c1
inactive: Potency [1] > 11.4 µM | activity change, negative = inhibition [2] 2.41% | activity change, negative = inhibition [4] -1.09% | activity, negative = inhibition [5] 13.7% | Potency [6] > 46 µM | Potency [7] > 46 µM | Potency [8] | Potency [14] | Potency [10] | Potency [16] | Potency [12] | outcome [13]
active: Potency [3] 0.501 µM | Potency [9] 6.31 µM | Potency [15] 28.2 µM

Cc1cccc(CNc2ccnc(-c3ccccc3Cl)n2)c1
active: Potency [3] 1.58 µM | Potency [9] 3.98 µM | Potency [17] 1.26 µM | Potency [12] 28.2 µM
inactive: activity change, negative = inhibition [2] -2.43% | activity change, negative = inhibition [4] -3.52% | activity, negative = inhibition [5] -10.7% | Potency [6] > 46 µM | Potency [7] > 46 µM | Potency [8] | Potency [10] | Potency [15] | outcome [13]

COc1ccccc1-c1cncnc1NCc1ccccc1
active: Potency [3] 12.6 µM | Potency [9] 0.251 µM
inactive: Potency [1] > 11.4 µM | activity change, negative = inhibition [2] 4.35% | activity change, negative = inhibition [4] -17.9% | activity, negative = inhibition [5] -7.05% | Potency [6] > 46 µM | Potency [7] > 46 µM | Potency [8] | Potency [14] | Potency [10] | Potency [16] | Potency [12] | outcome [13]
